Screening results as filed in PubChem.
This is a sample that favours compounds with a hit; in the whole collection about 1.6% have one here.
KCNQ2 inh – KCNQ2 (rat) channel inhibition. O88943. CHO-K1 KCNQ2, FluxOR thallium flux, 20 min; hits give low values. B-score at 10 µM. 310,000 compounds, 1.1% hits. AID 2156;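 active = fluorescence ratio B-score at most minus 3 library SDs, with starting brightness B-score within 2 library SDs, cut at about -5.5 in these data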
KCNQ2 pot – KCNQ2 (rat) channel potentiation | CHO-K1 KCNQ2, FluxOR thallium flux fluorescence; hits give high values | B-score at 10 µM | 310,000 compounds, 0.54% hits | AID 2239;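 active = fluorescence ratio B-score at least 3 SD of library B-scores, with initial fluorescence B-score within 3 of them, cut at about 5.3 in these data; same plate scores as AID 2156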;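 also: B-score of peak minus minimum over baseline fluorescence ratio after K+ and Tl+ stimulus; positive B-score means potentiation of KCNQ2 with more thallium influx and brighter signal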
Hits are given with their value.

What do the screens show for `Cc1cccc(CCNS(=O)(=O)c2ccc3c(c2)NC(=O)C(C)S3)c1` (stereo not drawn)?
KCNQ2 inh: inactive

What do the screens show for `Cc1ccc(C)c(N=Nc2ccc(O)c3ncccc23)c1`?
KCNQ2 inh: inactive; KCNQ2 pot: inactive

Results for S=c1nc[nH]c2c1sc1nc(-c3ccccc3)c3c(c12)CCCC3 ?
KCNQ2 inh: inactive; KCNQ2 pot: 16

How did CCOc1cc(-c2nnc(NC(=O)C3=COCCO3)o2)cc(OCC)c1OCC do in these assays?
KCNQ2 inh: inactive; KCNQ2 pot: inactive

What do the screens show for `C[C@@H]1CCC[C@@]2(O[C@H](CCO)C[C@H](O)[C@H]2O)O1`?
KCNQ2 inh: inactive

Results for CSc1nc(Cc2ccccc2)nc2ccccc12 ?
KCNQ2 inh: inactive

What do the screens show for `CC(C)Cc1csc(NC(=O)c2ccc(Cl)cc2)c1C(=O)O`?
KCNQ2 inh: inactive; KCNQ2 pot: 5.6

What do the screens show for `CCN(c1ccccc1)S(=O)(=O)c1ccc(OC)c(NC(=O)COc2ccc(C(C)=O)cc2)c1`?
KCNQ2 inh: inactive; KCNQ2 pot: inactive

How did CCOC(=O)c1c(NC(=O)C2c3ccccc3Oc3ccccc32)sc(C(C)=O)c1C do in these assays?
KCNQ2 inh: -5.7; KCNQ2 pot: inactive

What do the screens show for `O=C(CNC(=O)c1nc[nH]c1C(=O)N1CCc2ccccc2C1)OCc1ccccc1`?
KCNQ2 inh: -5.6; KCNQ2 pot: inactive

Results for CN1CCN(C(=O)C2=C[C@H](c3csc4ccccc34)C[C@H](OCc3ccc(CO)cc3)O2)CC1 ?
KCNQ2 inh: inactive

How did CCOC(=O)c1sc(Nc2nc3c(OC)cccc3s2)nc1C do in these assays?
KCNQ2 inh: inactive; KCNQ2 pot: inactive

How did CCOC(=O)CNC(=O)CSc1nc(Cc2ccccc2)nc2ccccc12 do in these assays?
KCNQ2 inh: inactive; KCNQ2 pot: inactive

Results for O=C(NCCc1ccc(Cl)cc1)C1COc2ccccc2O1 (stereo not drawn) ?
KCNQ2 inh: -6; KCNQ2 pot: inactive

Results for COC(=O)C1C(O)=C(C=Nc2cccc3ccccc23)C(=O)CC1(C)C (stereo not drawn) ?
KCNQ2 inh: -6; KCNQ2 pot: inactive

How did OC(CC#CCN1CCCC1)(c1ccccc1)c1ccccc1 do in these assays?
KCNQ2 inh: inactive

Results for CCc1nc(N2CCC(C)CC2)c2oc3ccccc3c2n1 ?
KCNQ2 inh: -5.9; KCNQ2 pot: inactive

Results for Cc1ccc2nc(SC(C)C(=O)Nc3cccc([N+](=O)[O-])c3)[nH]c2c1 (stereo not drawn) ?
KCNQ2 inh: inactive

Results for CNC(=S)N(CCc1c(C)[nH]c2ccccc12)Cc1cccnc1 ?
KCNQ2 inh: inactive; KCNQ2 pot: inactive

How did CN(CC(=O)Nc1ccccc1Br)C(=O)CCCSc1nc2ccccc2[nH]1 do in these assays?
KCNQ2 inh: inactive; KCNQ2 pot: inactive

What do the screens show for `CC(C)CC(NC(=O)C1CCC(C)CC1)C(=O)NCc1ccco1` (stereo not drawn)?
KCNQ2 inh: inactive

What do the screens show for `CCc1nc2ccccc2c(C(=O)O)c1C`?
KCNQ2 inh: inactive

Results for CCc1noc(C)c1C(=O)N1CCCSC1=Nc1ccccc1Cl ?
KCNQ2 inh: inactive

What do the screens show for `O=S(=O)(NNc1ccc(F)cc1F)c1cccc(Cl)c1`?
KCNQ2 inh: inactive; KCNQ2 pot: inactive

How did C=C(C)CSc1[nH]c(=O)cc(C)c1C#N do in these assays?
KCNQ2 inh: inactive; KCNQ2 pot: inactive

How did Cc1ccc(OCC(=O)NC2CCSc3ccccc32)cc1 (stereo not drawn) do in these assays?
KCNQ2 inh: -5.9; KCNQ2 pot: inactive

Results for NS(=O)(=O)c1ccc(NCc2cc(Cl)ccc2OCc2ccc(F)cc2)cc1 ?
KCNQ2 inh: inactive; KCNQ2 pot: 7.7

How did CC(Sc1nc2sc3c(c2c(=O)n1-c1ccccc1)CCCC3)C(=O)O (stereo not drawn) do in these assays?
KCNQ2 inh: inactive; KCNQ2 pot: inactive

How did Cc1ccc2c(CN3CCCc4ccccc43)cc(=O)oc2c1C do in these assays?
KCNQ2 inh: inactive

How did Cc1cc(Nc2ccc(Cl)cc2)nc(NCc2ccccc2)n1 do in these assays?
KCNQ2 inh: inactive

Results for COc1ccc(CNC(=O)CN2C(=O)C(C)N(c3ccc(C)cc3)C2=O)cc1 (stereo not drawn) ?
KCNQ2 inh: inactive

Results for COc1ccccc1Cn1c(=S)[nH]c2cc(C(=O)NCC(OC)OC)ccc2c1=O ?
KCNQ2 inh: inactive

Results for CC(Oc1ccc(Cl)cc1Cl)C(=O)NN=C1CCN(C)CC1 (stereo not drawn) ?
KCNQ2 inh: inactive; KCNQ2 pot: inactive

What do the screens show for `O=c1ccc2cc3c([nH]c4ccc(Br)cc43)oc-2c1O`?
KCNQ2 inh: inactive; KCNQ2 pot: 9.7

How did O=C(O)c1ccccc1NC(=S)NC(=O)c1sc2ccccc2c1Cl do in these assays?
KCNQ2 inh: inactive; KCNQ2 pot: inactive

How did COc1ccc(NC(=O)CCSCCc2ccccn2)cc1OC do in these assays?
KCNQ2 inh: inactive; KCNQ2 pot: inactive

Results for O=C(Nc1ccccc1F)C(=Cc1sc(N2CCOCC2)nc1-c1ccccc1)C(=O)Nc1ccccc1F ?
KCNQ2 inh: -6.5; KCNQ2 pot: inactive

Results for Cc1ccc(O)c(C(=O)CC(=O)c2cccc(F)c2)c1 ?
KCNQ2 inh: inactive; KCNQ2 pot: inactive

How did C/C(=N\NC(=O)c1ccoc1C)c1cccc2ccccc12 do in these assays?
KCNQ2 inh: inactive; KCNQ2 pot: 12

How did O=C(c1ccc(COc2ccc3c(c2)CCC3)o1)N1CCN(c2ccccc2)CC1 do in these assays?
KCNQ2 inh: -8; KCNQ2 pot: inactive

Results for CN(C)CCn1nnc2c(=O)oc3ccccc3c21 ?
KCNQ2 inh: inactive; KCNQ2 pot: inactive

Results for Cc1nc(N)sc1-c1csc(Nc2ccccn2)n1 ?
KCNQ2 inh: inactive; KCNQ2 pot: 6.8

How did O=C(NC1CC2CCCC(C1)N2Cc1cccs1)c1ccc([N+](=O)[O-])cc1 (stereo not drawn) do in these assays?
KCNQ2 inh: inactive; KCNQ2 pot: inactive

What do the screens show for `COc1ccc(-c2ccc(/C=N/NC(=O)Cc3nnc(N)s3)o2)cc1Cl`?
KCNQ2 inh: -7.4; KCNQ2 pot: inactive

How did C/C(=C\C(=O)c1ccc(F)cc1)NCc1ccc2c(c1)OCO2 do in these assays?
KCNQ2 inh: inactive

How did CCCc1ccc(OCc2ccc(C(=O)N3CCN(c4ccccn4)CC3)o2)c(OC)c1 do in these assays?
KCNQ2 inh: -5.9; KCNQ2 pot: inactive

Results for CN1CCN(CC(=O)N2c3ccccc3C(C)(c3ccc(Cl)cc3)CC2(C)C)CC1 (stereo not drawn) ?
KCNQ2 inh: inactive; KCNQ2 pot: inactive

What do the screens show for `COc1cccc(-c2c(C(=O)N/N=C/c3ccc(C)o3)nnn2-c2nonc2N)c1`?
KCNQ2 inh: inactive; KCNQ2 pot: inactive

Results for COC(=O)CN(c1nc(C)c(Br)c(OC)n1)S(=O)(=O)c1ccccc1 ?
KCNQ2 inh: inactive; KCNQ2 pot: inactive

What do the screens show for `Cc1ccc(C(=O)N2c3ccccc3N(Cc3ccccc3)C(=O)C2(C)C)cc1`?
KCNQ2 inh: -5.6; KCNQ2 pot: inactive

What do the screens show for `O=C(CSC1=NS(=O)(=O)c2ccccc21)Nc1ccccc1`?
KCNQ2 inh: -6.4; KCNQ2 pot: inactive

How did O=C(Nc1ccc(Br)cc1)/C(=C/c1cccc([N+](=O)[O-])c1)NC(=O)C1CCCCC1 do in these assays?
KCNQ2 inh: -7.7; KCNQ2 pot: inactive

What do the screens show for `COc1ccc(S(=O)(=O)NCCC(C)C)cc1C`?
KCNQ2 inh: inactive

Results for Cc1ccc(C(OC(=O)c2ccco2)C(=O)NC(C)(C)C)cc1 (stereo not drawn) ?
KCNQ2 inh: inactive
